For 26 molecules, Z-AUC and z-score results are on record in PubChem BioAssay (NCATS).

Results filed as inconclusive are left out. Calls of active or inactive are those of the source. The call rests on the fitted dose curve.

Test [1] in a line: qHTS drug screen for cell cycle checkpoint inhibitors in PARPi-resistant BRCA-mutant ovarian cancer cell lines. (AID 1963452). Particulars: PEO1/OlaR viability, CellTiter-Glo luminescence, 96 h, stronger effect = lower value. The gist of the method: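 PEO1, PEO4 and PEO1/OlaR ovarian cancer cells, 600 per well, exposed 96 h at 37C to a dilution series. Viability read by CellTiter-Glo luminescence, normalized to DMSO and empty wells; activity summarized as Z-AUC.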
In general terms: In qHTS, concentration-response curves come from the screen itself.

The nature of test [2]: qHTS for identification of novel therapeutic agents for treatment of microphthalmiaassociated transcription factor (MiT) renal cell carcinoma (RCC) (AID 1963991). Particulars: CellTiter-Glo, 48 h, stronger effect = lower value. In outline:
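Viability of three TFE3-fusion renal carcinoma lines measured by CellTiter-Glo after 48 h treatment with each of 1912 compounds at 11 concentrations. Responses scaled between DMSO (100%) and empty wells (0%) before curve fitting.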

The mark [3] stands for this setting: measured here: PEO1 parental Z-AUC.
[4] abbreviates: TFE3-RCC UOK109 viability, measured here: UOK109 Z-AUC.
The mark [5] stands for this setting: TFE3-RCC viability, measured here: UOK124 Z-AUC.
Where [6] appears, read: TFE3-RCC viability, measured here: UOK145 Z-AUC.

With `COc1cc2nccc(Oc3ccc(NC(=O)Nc4cc(C)on4)c(Cl)c3)c2cc1OC`, the Z-AUC in test [1] is -0.11 (inactive); in test [1] (setting [3]) it was 0.0474; in test [1] (measured here: PEO4 Z-AUC), 0.0316.

As for `CNC(=O)c1c(-c2ccc(F)cc2)oc2cc(N(CCO)S(C)(=O)=O)c(C3CC3)cc12`, the Z-AUC in test [1] was 0.51 (inactive); in test [1] (setting [3]), 0.436; in test [1] (measured here: PEO4 Z-AUC), 0.532.

On to `Fc1ccc(CNc2ncnc3ccc(F)cc23)cc1`, for which the Z-AUC in test [1] was -0.894 (inactive); in test [1] (setting [3]), -1.29; in test [1] (measured here: PEO4 Z-AUC) it was -1.17.

Regarding `CNC1CCC(N(Cc2cccc(-c3ccncc3)c2)C(=O)c2sc3ccccc3c2Cl)CC1` (stereo not given), the Z-AUC in test [1] was 0.143 (inactive); in test [1] (setting [3]) it was 0.312; in test [1] (measured here: PEO4 Z-AUC), 0.329.

In the case of `N[C@@H](CC(=O)N1CCn2c(nnc2C(F)(F)F)C1)Cc1cc(F)c(F)cc1F`, the Z-AUC in test [1] is 0.69 (inactive); in test [1] (setting [3]) it was 0.734; in test [1] (measured here: PEO4 Z-AUC) it was 0.789.

With `COc1nc(C)cnc1NS(=O)(=O)c1cccnc1-c1ccc(-c2nnco2)cc1`, the Z-AUC in test [1] was 1.25 (inactive); in test [1] (setting [3]), 1.67; in test [1] (measured here: PEO4 Z-AUC) it was 1.16.

As to `COC(=O)N1CCN(Cc2cccc(NC(=O)Nc3ccc(C)nc3)c2F)CC1`, the Z-AUC in test [1] was -0.162 (inactive); in test [1] (setting [3]), -0.204; in test [1] (measured here: PEO4 Z-AUC), -0.622.

In the case of `COc1cc(F)c(C(C)C)cc1-c1ccc(C(F)(F)F)cc1CN1C(=O)O[C@H](c2cc(C(F)(F)F)cc(C(F)(F)F)c2)[C@@H]1C`, the Z-AUC in test [1] was 0.469 (inactive); in test [1] (setting [3]), 0.239; in test [1] (measured here: PEO4 Z-AUC) it was 0.327.

For the molecule `C[C@@]1(c2cc(-c3cncnc3)c(F)cc2F)CCSC(N)=N1`, the results for the Z-AUC in test [1], in test [1] (setting [3]) and in test [1] (measured here: PEO4 Z-AUC) were 0.854 (inactive), 0.822 and 0.652, respectively.

`CC(=O)NCCC(=O)N[C@@H](CCC(N)=O)C(=O)N[C@@H](CO)C(=O)N[C@@H](CCC(N)=O)C(=O)N[C@@H](CCC(N)=O)C(=O)N[C@H](C(=O)N[C@@H](Cc1ccccc1)C(=O)N[C@]1(C)CCCCCCC=CCCC[C@@](C)(C(=O)N[C@@H](CCC(N)=O)C(=O)N[C@@H](CC(N)=O)C(N)=O)NC(=O)[C@H](CC(C)C)NC(=O)[C@H](CC(C)C)NC(=O)[C@@H](CCCNC(=N)N)NC(=O)[C@H](Cc2c[nH]c3ccccc23)NC(=O)[C@H](CC(C)C)NC(=O)[C@H](CC(N)=O)NC1=O)[C@H](C)O`: the Z-AUC was -0.975 (inactive) in test [1], -0.536 in test [1] (setting [3]) and -0.428 in test [1] (measured here: PEO4 Z-AUC).

`CSc1cccc(Nc2ncc3cc(-c4c(Cl)cccc4Cl)c(=O)n(C)c3n2)c1`: the Z-AUC in test [1] was 0.438 (inactive); in test [1] (setting [3]), 0.39; in test [1] (measured here: PEO4 Z-AUC) it was 0.318.

Consider `C[C@@H](NC(=O)c1ncnc(N)c1Cl)c1ncc(C(=O)Nc2cc(C(F)(F)F)c(Cl)cn2)s1`, for which the Z-AUC in test [1] is 0.509 (inactive); in test [1] (setting [3]) it was 0.52; in test [1] (measured here: PEO4 Z-AUC) it was 0.658.

In the case of `CNC(=O)c1ccc2c(C(=Nc3cccc(CN(C)C)c3)c3ccccc3)c(O)[nH]c2c1`, the Z-AUC in test [1] was -0.0393 (inactive); in test [1] (setting [3]) it was 0.42; in test [1] (measured here: PEO4 Z-AUC), 0.638.

In the case of `C[C@@]1(C(=O)Nc2ccc(F)nc2)CCCN1c1nc(Nc2cc(C3CC3)[nH]n2)c2cccn2n1`, the Z-AUC in test [1] is 0.31 (inactive); in test [1] (setting [3]), 0.238; in test [1] (measured here: PEO4 Z-AUC), -0.135.

On to `CN(C)N=Nc1nc[nH]c1C(N)=O`, for which the results for the Z-AUC in test [1], in test [1] (setting [3]) and in test [1] (measured here: PEO4 Z-AUC) were 1.39 (inactive), 0.491 and 0.792, respectively.

Turning to `CNC(=O)c1cc(Oc2ccc(NC(=O)Nc3ccc(Cl)c(C(F)(F)F)c3)c(F)c2)ccn1`, the Z-AUC is 0.96 (inactive) in test [1], 0.462 in test [1] (setting [3]) and 0.496 in test [1] (measured here: PEO4 Z-AUC).

As to `CN1c2ccccc2C(=O)N2CCc3c([nH]c4ccccc34)C21` (stereo not given), the Z-AUC was 0.807 (inactive) in test [1], -0.272 in test [1] (setting [3]) and -0.128 in test [1] (measured here: PEO4 Z-AUC).

As to `Nc1[nH]nc2nnc(-c3c(-c4ccccc4)nn4ccccc34)cc12`, the Z-AUC in test [1] was -0.433 (inactive); in test [1] (setting [3]), 0.0529; in test [1] (measured here: PEO4 Z-AUC) it was -0.206.

As for `CCC(c1ccc(O)cc1)C(CC)c1ccc(O)cc1` (stereo not given), the Z-AUC in test [1] was -0.216 (inactive); in test [1] (setting [3]) it was -0.74; in test [1] (measured here: PEO4 Z-AUC), -0.679.

Regarding `CN1CCN(c2ncc(-c3cc(Cl)cc(Cl)c3Cl)c(N)n2)CC1`, the values for the Z-AUC in test [1], in test [1] (setting [3]) and in test [1] (measured here: PEO4 Z-AUC) were -0.667 (inactive), -0.953 and -0.943, respectively.

As for `C[C@H](c1ccc(F)cc1CCCC(=O)O)N(c1cc(F)ccc1F)S(=O)(=O)c1ccc(Cl)cc1`, the Z-AUC in test [1] is -0.634 (inactive); in test [1] (setting [3]), -0.271; in test [1] (measured here: PEO4 Z-AUC), -0.797. The z-score in test [2] (setting [4]) is 0.174; in test [2] (setting [5]), -0.0423; in test [2] (setting [6]), -0.497.

In the case of `O=C(O)C1=CC(O)C(O)[C@H](O)C1` (stereo not given in full), the Z-AUC in test [1] was 1.17 (inactive); in test [1] (setting [3]), 1.52; in test [1] (measured here: PEO4 Z-AUC), 1.23. The z-score came out at 1.04 in test [2] (setting [4]), 0.866 in test [2] (setting [5]) and 0.319 in test [2] (setting [6]).

Turning to `CC1=C(C(=O)Nc2cc3cn[nH]c3cc2F)C(c2ccc(C(F)(F)F)cc2)CC(=O)N1` (stereo not given), the Z-AUC in test [1] was -0.362 (inactive); in test [1] (setting [3]), -0.272; in test [1] (measured here: PEO4 Z-AUC), -0.273. Besides, the z-score in test [2] (setting [4]) was 0.673; in test [2] (setting [5]), 0.25; in test [2] (setting [6]) it was 0.771.

As for `COc1cc2ncnc(Nc3cc(Br)c(O)c(Br)c3)c2cc1OC`, the Z-AUC was -1.45 (inactive) in test [1], -0.545 in test [1] (setting [3]) and -1.13 in test [1] (measured here: PEO4 Z-AUC).

Regarding `Cc1ccc2c(=O)c3cccc(CC(=O)O)c3oc2c1C`, the Z-AUC in test [1] was 0.508 (inactive); in test [1] (setting [3]), 0.654; in test [1] (measured here: PEO4 Z-AUC) it was 0.37.

For the molecule `Cc1cc(OCCCS(C)(=O)=O)cc(C)c1-c1cccc(COc2ccc3c(c2)OC[C@H]3CC(=O)O)c1`, the Z-AUC in test [1] was -0.127 (inactive); in test [1] (setting [3]), 0.128; in test [1] (measured here: PEO4 Z-AUC), 0.794. The figures for the z-score in test [2] (setting [4]), in test [2] (setting [5]) and in test [2] (setting [6]) were 0.542, 0.159 and 0.614, respectively.
